“And” between values parts separate entries of the source, which are not always exact repeats. Equal values may be shown once. Results filed as inconclusive are left out. More than one record can exist for a structure, and the calls need not agree. The source made the active and inactive calls. How the source made its calls: active means hit-call score of the fitted dose curve at least 0.9, where 1 is the maximum; inconclusive means response in the unintended direction; inactive means score below 0.9.

In this experiment the target is human Thyroid hormone Receptor beta (TRb), THRB (gene 7068) (UniProt P10828). As to the kind of experiment: ATG_hTRb_XSP2: Attagene TRANS-FACTORIAL Multi-Species (XSP2) HepG2 Assay for human Thyroid hormone Receptor beta (TRb) (AID 2283840).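 Further: actives raise reporter mRNA so potency reflects agonist-like gain of signal.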 An outline of the steps: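 HepG2 cells were transiently transfected with GAL4-UAS multiplexed reporter units expressing chimeric NR-Gal4 proteins, dosed 24 h; reporter mRNA was quantified by RT-PCR, fluorescent labeling, HpaI digestion and capillary electrophoresis, fitted for gain of signal versus DMSO.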
Chain of human Thyroid hormone Receptor beta (TRb), THRB (gene 7068) (P10828 whole entry, looked up, the tested form may be a part): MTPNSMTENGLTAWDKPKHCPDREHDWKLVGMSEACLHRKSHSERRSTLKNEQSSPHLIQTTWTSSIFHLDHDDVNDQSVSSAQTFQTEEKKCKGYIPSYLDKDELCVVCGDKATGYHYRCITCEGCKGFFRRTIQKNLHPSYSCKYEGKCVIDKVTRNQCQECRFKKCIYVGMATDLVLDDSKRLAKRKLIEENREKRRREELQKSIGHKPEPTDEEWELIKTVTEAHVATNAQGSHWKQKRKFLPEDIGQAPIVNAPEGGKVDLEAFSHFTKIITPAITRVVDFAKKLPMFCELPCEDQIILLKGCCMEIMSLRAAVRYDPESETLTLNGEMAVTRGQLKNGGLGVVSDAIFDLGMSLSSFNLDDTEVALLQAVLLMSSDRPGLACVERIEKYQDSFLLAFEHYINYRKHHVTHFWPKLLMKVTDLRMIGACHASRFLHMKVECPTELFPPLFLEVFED
For the molecule `Cc1oc(-c2ccccc2)nc1CCOc1ccc(C[C@H](Nc2ccccc2C(=O)c2ccccc2)C(=O)O)cc1`, the outcome was inactive.

Consider `CCCOC(=O)c1ccc(O)cc1`, for which the AC50 was 100 µM (active) and the molecule was classed as inactive.

As for `CC[C@H](c1ccc(O)cc1)[C@@H](CC)c1ccc(O)cc1`, the call was inactive.

Regarding `CCC(C)(C)C1CCC(O)CC1` (stereo unspecified), the result was inactive.

Turning to `Oc1cc2ccccc2c2ccccc12`, the AC50 is 16.3 µM (active).

`c1ccc2c(c1)ccc1ccccc12`: the outcome was inactive.

In the case of `C#C[C@]1(O)CC[C@H]2[C@@H]3CCC4=CC(=O)CC[C@@H]4[C@H]3CC[C@@]21C`, the molecule was classed as inactive.

For the molecule `CCC(=C(c1ccc(O)cc1)c1ccc(OCCN(C)C)cc1)c1ccccc1`, the outcome was inactive.

As for `O=c1c(-c2ccc(O)cc2)coc2cc(O)ccc12`, the result was inactive.

Regarding `O=C(O)Cc1cc(I)c(Oc2cc(I)c(O)c(I)c2)c(I)c1`, the AC50 was 38.4 nM (active) and 12.3 nM (active).

(Values after PubChem BioAssay (EPA / NIEHS).)
